The results in this text go back to PubChem BioAssay.

Each structure is given as a SMILES string. Calls of active or inactive are those of the source.

A short description of assay [1]: small molecules captured by biotinylated probe aFSTL3 – biochemical, small-molecule microarray, fluorescence 635/667, stem cell growth factor project, primary screen (AID 1064).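 Also: measures binding of the biotinylated anti-FSTL3 antibody to printed compounds.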 To be noted: higher = more signal.
Assay [2] can be described thus: binders from COS7 lysate, DM2A8 probe, primary screen, torsin A project, cell lysate, small-molecule microarray, fluorescence 635/667 (AID 1065). The conditions noted are these: higher = more signal, COS7 lysate expressing mutant human TOR1A.
Assay [3] in a line: small molecules captured by biotinylated probe aFGF2 – biochemical, small-molecule microarray, fluorescence 635/667, stem cell growth factor project, primary screen (AID 1067).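 Also: measures binding of biotinylated aFGF2 protein to printed compounds on slides; z-score merges feature fluorescence and signal-to-noise across triplicate slides.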 The conditions noted are these: higher = more signal.
Assay [4] in a line: small molecules captured by biotinylated probe aFGF10 – biochemical, small-molecule microarray, fluorescence 635/667, stem cell growth factor project, primary screen (AID 1071).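 Also: score merges 667 nm spot intensity and signal to noise from triplicate slides.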 The conditions noted are these: higher = more signal.
The target of assay [5] is Neurogenic locus notch homolog protein 2 (Homo sapiens) (UniProt Q04721). The experiment in a line: small molecules binding Notch2 protein – biochemical, small-molecule microarray, 635 nm fluorescence, stem cell growth factors, primary screen (AID 1073). The conditions noted are these: higher = more signal.
Sequence of Neurogenic locus notch homolog protein 2 (Homo sapiens) (Q04721 whole entry, looked up, canonical isoform): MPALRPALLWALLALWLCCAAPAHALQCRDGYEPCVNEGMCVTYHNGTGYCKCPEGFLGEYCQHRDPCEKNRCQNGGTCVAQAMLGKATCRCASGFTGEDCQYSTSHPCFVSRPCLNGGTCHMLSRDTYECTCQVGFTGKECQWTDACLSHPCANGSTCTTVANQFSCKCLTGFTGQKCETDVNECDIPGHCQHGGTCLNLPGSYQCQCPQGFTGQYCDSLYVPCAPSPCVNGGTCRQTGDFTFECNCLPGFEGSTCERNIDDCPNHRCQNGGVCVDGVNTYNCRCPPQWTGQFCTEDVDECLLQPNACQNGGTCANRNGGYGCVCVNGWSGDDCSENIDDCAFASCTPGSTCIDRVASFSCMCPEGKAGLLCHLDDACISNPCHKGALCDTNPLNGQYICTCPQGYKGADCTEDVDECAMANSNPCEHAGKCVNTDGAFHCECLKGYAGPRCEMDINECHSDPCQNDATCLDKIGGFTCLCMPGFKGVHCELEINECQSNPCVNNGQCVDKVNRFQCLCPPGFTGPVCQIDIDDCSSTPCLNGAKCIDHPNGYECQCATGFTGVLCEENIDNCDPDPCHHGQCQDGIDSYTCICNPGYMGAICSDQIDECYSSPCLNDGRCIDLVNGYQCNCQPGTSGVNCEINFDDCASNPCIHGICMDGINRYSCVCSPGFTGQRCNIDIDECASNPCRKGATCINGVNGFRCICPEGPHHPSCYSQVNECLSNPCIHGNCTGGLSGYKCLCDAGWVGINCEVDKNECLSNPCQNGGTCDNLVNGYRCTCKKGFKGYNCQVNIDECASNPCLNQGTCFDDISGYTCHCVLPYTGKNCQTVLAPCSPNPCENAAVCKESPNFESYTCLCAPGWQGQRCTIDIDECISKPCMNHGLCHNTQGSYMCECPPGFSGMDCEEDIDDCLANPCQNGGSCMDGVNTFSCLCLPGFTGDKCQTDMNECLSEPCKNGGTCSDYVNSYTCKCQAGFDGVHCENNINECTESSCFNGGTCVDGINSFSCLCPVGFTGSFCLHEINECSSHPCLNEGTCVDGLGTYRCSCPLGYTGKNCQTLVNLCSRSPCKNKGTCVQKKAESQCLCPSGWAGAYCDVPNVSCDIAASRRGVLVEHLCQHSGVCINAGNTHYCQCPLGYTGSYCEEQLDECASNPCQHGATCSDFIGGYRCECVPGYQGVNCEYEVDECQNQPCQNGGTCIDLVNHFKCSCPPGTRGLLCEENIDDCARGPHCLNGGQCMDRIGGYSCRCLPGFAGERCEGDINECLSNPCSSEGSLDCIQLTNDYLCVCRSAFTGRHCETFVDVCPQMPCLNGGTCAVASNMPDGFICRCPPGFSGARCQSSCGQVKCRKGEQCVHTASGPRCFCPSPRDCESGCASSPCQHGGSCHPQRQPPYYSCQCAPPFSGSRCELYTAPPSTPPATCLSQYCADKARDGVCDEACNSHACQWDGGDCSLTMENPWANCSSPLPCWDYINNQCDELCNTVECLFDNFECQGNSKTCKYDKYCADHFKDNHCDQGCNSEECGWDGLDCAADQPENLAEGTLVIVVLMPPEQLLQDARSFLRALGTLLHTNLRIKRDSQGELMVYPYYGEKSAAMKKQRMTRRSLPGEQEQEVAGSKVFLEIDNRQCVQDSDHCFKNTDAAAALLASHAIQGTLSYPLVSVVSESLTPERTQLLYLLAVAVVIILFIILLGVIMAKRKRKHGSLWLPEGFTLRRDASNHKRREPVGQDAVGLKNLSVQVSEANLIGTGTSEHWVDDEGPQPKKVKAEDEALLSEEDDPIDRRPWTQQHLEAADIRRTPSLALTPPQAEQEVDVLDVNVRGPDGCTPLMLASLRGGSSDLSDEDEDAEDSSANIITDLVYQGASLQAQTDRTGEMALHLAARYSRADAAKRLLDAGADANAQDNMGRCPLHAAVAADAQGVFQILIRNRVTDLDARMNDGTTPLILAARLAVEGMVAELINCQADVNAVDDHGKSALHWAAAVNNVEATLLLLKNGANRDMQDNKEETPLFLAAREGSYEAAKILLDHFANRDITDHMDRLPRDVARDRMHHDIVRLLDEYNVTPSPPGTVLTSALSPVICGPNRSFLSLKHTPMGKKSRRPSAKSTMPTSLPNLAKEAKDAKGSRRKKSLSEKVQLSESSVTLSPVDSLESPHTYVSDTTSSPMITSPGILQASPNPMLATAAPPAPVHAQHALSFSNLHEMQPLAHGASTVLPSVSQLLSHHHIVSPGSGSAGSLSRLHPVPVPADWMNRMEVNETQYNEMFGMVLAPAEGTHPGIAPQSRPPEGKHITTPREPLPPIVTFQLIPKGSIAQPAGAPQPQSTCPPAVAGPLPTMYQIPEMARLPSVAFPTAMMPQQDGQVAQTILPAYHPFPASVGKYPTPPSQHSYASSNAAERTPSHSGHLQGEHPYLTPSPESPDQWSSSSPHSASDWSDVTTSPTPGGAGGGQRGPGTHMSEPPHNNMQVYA
Assay [6] concerns the target Pro-neuregulin-1, membrane-bound isoform (Homo sapiens) (UniProt Q02297). The assay can be described thus: small molecules binding neuregulin-1 protein – biochemical, small-molecule microarray, fluorescence 635/667, psychiatric disease protein project, primary screen (AID 1075).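 Also: score combines 667 nm spot fluorescence with signal to noise.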 To be noted: NRG1 binding, 635 nm fluorescence, higher = more signal.
In assay [7] the test system is Neuregulin-1 EGF-like domain. The assay can be described thus: small molecules binding NRG1 EGF domain – biochemical, small-molecule microarray, 635 nm fluorescence, primary screen (AID 1081).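 Also: binding of the protein to compounds printed on small-molecule microarray slides.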 To be noted: higher = more signal.
The nature of assay [8]: FRG1 expression reporter modulators in myotubes – cell-based, C2C12 myotubes, firefly/Renilla luciferase, luminescence, FRG1 inhibition for FSHD, primary screen (AID 1084). The conditions noted are these: FRG1 promoter luciferase, higher = more signal, called active from +8 up or from −8 down.
Assay [9] can be described thus: small molecules captured by biotinylated probe aFST – biochemical, small-molecule microarray, fluorescence 635/667, stem cell growth factor project, primary screen (AID 1086).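 Also: score merges 667 nm fluorescence with signal-to-noise of each printed compound spot.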 To be noted: higher = more signal.
Assay [10] in a line: binders of probe aHhip on microarray, primary screen, stem cell growth factor project, biochemical, small-molecule microarray, fluorescence 635/667 (AID 1087).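 Also: score merges spot fluorescence at 667nm with spot signal to noise ratio.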 The conditions noted are these: higher = more signal.
The test system of assay [11] is PRMT1 (protein arginine N-methyltransferase 1). The assay can be described thus: small molecules binding arginine methyltransferase PRMT1 – biochemical, small-molecule microarray, 635 nm fluorescence, primary screen (AID 1088).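 Also: binding of Prmt1 protein to compounds spotted on small-molecule microarray slides.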 The conditions noted are these: higher = more signal.
Assay [12] can be described thus: growth effects on S. cerevisiae YJM789 – YJM789 clinical isolate, OD600, 24 h, basal, primary screen (AID 1089).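 Also: growth of clinical yeast isolate S. cerevisiae YJM 789 seeded 1000 cells per well; test concentration not given here.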 The conditions noted are these: higher = more signal, called active from +8 up or from −8 down.
A short description of assay [13]: S. pombe growth modifiers, basal conditions – strain 972, OD600, 24 h, no modulator, primary screen (AID 1090).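 Also: basal condition with compound alone and no growth modifier present; test concentration not given here.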 The conditions noted are these: S. pombe 972 growth, higher = more signal, called active from +8 up or from −8 down.
Assay [14] can be described thus: budding yeast growth modifiers under rapamycin – strain BY4716, OD600, 96 h, primary screen (AID 1091). Also: test concentration not given here. The conditions noted are these: S. cerevisiae BY4716 + rapamycin, higher = more signal, called active from +8 up or from −8 down.
The target in assay [15] is Torsin-1A-interacting protein 2 (Homo sapiens) (UniProt Q8NFQ8). The experiment in a line: small molecules binding lysate-expressed LULL1 – cell lysate, human LULL1 lysate, 635/667 nm fluorescence, primary screen (AID 1092).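 Also: probe is lysate of COS7 cells overexpressing human LULL1; score merges per-feature 667 nm fluorescence with signal-to-noise.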 The conditions noted are these: small-molecule microarray, hLULL1 lysate binding, 635 nm fluorescence; higher = more signal.
Sequence of Torsin-1A-interacting protein 2 (Homo sapiens) (Q8NFQ8 whole entry, looked up): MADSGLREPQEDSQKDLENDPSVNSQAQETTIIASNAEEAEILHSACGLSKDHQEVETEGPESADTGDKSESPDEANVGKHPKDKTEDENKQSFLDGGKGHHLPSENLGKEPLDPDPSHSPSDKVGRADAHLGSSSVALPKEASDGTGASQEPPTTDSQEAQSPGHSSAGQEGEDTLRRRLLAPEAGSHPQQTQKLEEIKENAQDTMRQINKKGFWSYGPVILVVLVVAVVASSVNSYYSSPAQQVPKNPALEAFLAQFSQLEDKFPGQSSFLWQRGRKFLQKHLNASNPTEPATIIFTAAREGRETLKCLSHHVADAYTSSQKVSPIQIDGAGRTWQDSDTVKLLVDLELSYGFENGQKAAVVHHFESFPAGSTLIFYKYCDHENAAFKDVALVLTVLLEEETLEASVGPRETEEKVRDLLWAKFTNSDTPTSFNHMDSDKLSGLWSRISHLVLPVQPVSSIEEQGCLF
Assay [16] can be described thus: optical density change of DRC41 E. coli – strain DRC41, OD650, 24 h, E. coli filamentation project, primary screen (AID 1093).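 Also: MC1000 strain lacking acrAB efflux and sulA so SOS filamentation is blocked; test concentration not given here.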 To be noted: E. coli DRC41 growth, higher = more signal, called active from +8 up or from −8 down.
The nature of assay [17]: probe aLefty2 binding to arrayed compounds – biochemical, biotinylated probe, 635/667 nm fluorescence, primary screen (AID 1094).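 Also: score merges spot fluorescence near 667 nm with spot signal-to-noise ratio.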 The conditions noted are these: small-molecule microarray, higher = more signal.
Assay [18] concerns Noggin (protein binding on small-molecule microarray). The experiment in a line: small molecules binding Noggin protein – biochemical, 635/667 nm fluorescence, primary screen (AID 1095).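 Also: score merges 667 nm feature fluorescence with signal to noise over triplicate slides.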 To be noted: 635 nm fluorescence, higher = more signal.
In assay [19] the target is Neurogenic locus notch homolog protein 3 (Homo sapiens) (UniProt Q9UM47). The assay can be described thus: small molecules binding NOTCH3 protein – biochemical, 635/667 nm fluorescence, primary screen (AID 1096). To be noted: small-molecule microarray, 635 nm fluorescence, higher = more signal.
Assay [20] in a line: probe aEGFR binding to arrayed compounds – biochemical, biotinylated probe, 635/667 nm fluorescence, primary screen (AID 1097).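 Also: probe is a biotinylated anti-EGFR antibody binding compounds printed on slides; score combines fluorescence near 667 nm and signal to noise of each spot.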 To be noted: small-molecule microarray, higher = more signal.

Sequence of Pro-neuregulin-1, membrane-bound isoform (Homo sapiens) (Q02297 whole entry, looked up, the tested form may be a part, canonical isoform): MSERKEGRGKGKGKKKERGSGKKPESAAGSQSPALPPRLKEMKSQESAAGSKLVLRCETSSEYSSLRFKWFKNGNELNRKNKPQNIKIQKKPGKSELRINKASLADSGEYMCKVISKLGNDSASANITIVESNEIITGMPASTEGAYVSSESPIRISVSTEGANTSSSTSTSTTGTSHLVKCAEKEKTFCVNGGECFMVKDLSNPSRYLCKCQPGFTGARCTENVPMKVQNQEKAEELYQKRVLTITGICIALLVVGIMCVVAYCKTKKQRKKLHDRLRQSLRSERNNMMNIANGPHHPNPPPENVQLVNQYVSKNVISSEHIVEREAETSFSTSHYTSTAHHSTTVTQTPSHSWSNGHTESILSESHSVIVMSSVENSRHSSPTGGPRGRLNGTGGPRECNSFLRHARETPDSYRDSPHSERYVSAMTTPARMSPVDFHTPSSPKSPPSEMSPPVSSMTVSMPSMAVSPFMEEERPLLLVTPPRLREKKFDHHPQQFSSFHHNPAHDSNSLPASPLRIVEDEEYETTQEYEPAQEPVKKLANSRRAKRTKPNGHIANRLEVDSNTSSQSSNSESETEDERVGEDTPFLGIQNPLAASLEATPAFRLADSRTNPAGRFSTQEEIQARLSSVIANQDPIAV

For the compound `COC(=O)[C@@]1(Cc2ccccc2)[C@H]2c3cc(C(=O)N4CCCC4)n(Cc4ccc(OC)c(OC)c4)c3C[C@H]2CN1C(=O)c1ccccc1`, the composite z-score in [1] stood at 0.439; in assay [2], 0.411; in assay [3] it was 0.141; in [4] it was 0.605; in assay [5] it was 1.77; in assay [6], 2.16. Moreover, the composite z-score in [7] is 1.4; in assay [9], 1.88; in assay [10], 0.857; in assay [11], 0.632; in assay [15], 3.5; in [17] it was 0.666. The composite z-score in [18] stood at 0.0245; in [19], 1.14; in assay [20], 0.403. Besides, the z-score was 0.626 (inactive) in assay [8]; 0.49 (inactive) in assay [12]; 1.06 (inactive) in [13]; 1.45 (inactive) in assay [14]; -0.0046 (inactive) in assay [16].
Take `O=C1C[C@]2(c3ccc([N+](=O)[O-])cc3)C(=O)N(C3CC3)c3cc(CO)ccc3[C@H]2N1C1CCCCC1`: the composite z-score in assay [1] was -0.351; in [2], -0.124; in assay [3], -0.164; in assay [4] it was 0.097; in assay [5] it was -0.0343; in [6], -0.123. For the same compound, the composite z-score in [7] was -0.0608; in [9], -0.0927; in [10], -0.236; in assay [11], 0.788; in assay [15], 1.2; in assay [17], -0.171. The composite z-score in assay [18] is -0.533; in assay [19], -0.105; in assay [20] it was -0.0656. Moreover, the z-score in assay [8] is 0.413 (inactive); in [12], 0.0359 (inactive); in [13], 0.389 (inactive); in assay [14], -1.04 (inactive); in assay [16], 0.221 (inactive).
For the compound `CC(=O)NCCCC[C@@H]1NC(=O)[C@H]2C[C@@H](C(=O)NCCCCCCNC(=O)CS)[C@@H](c3cccc(OCCO)c3)N2C1=O`, the composite z-score in assay [1] is 0.419; in assay [2], 0.611; in [3] it was 0.0252; in assay [4], 0.492; in assay [5], -0.681; in [6], 0.465. The composite z-score is 1.42 in assay [7]; -0.0535 in assay [9]; -0.0618 in assay [10]; 1.56 in assay [11]; 2.65 in assay [15]; -0.0187 in assay [17]. The composite z-score in assay [18] was 0.153; in assay [19], 0.846; in assay [20], -0.123. Moreover, the z-score in [8] was 0.799 (inactive); in assay [12], 0.828 (inactive); in assay [13] it was 0.257 (inactive); in assay [14] it was 1.28 (inactive); in assay [16], -0.488 (inactive).
Consider `COC(=O)[C@@]1(Cc2ccccc2)[C@H]2c3cc(C(=O)N(C)C)n(CCSC(=N)N)c3C[C@H]2CN1C(=O)c1ccccc1`, for which the composite z-score in assay [1] was -0.0908; in assay [2], -0.512; in assay [3] it was 0.243; in [4], -0.248; in assay [5], -0.175; in assay [6] it was 1.28. In addition, the composite z-score in [7] was 1.04; in assay [9], 0.319; in assay [10], 0.0401; in assay [11], 0.265; in assay [15], 2.05; in assay [17], 0.169. Also, the composite z-score in assay [18] was -0.699; in assay [19] it was -0.0995; in assay [20] it was -0.112. Also, the z-score in assay [8] was 0.453 (inactive); in assay [12], 0.485 (inactive); in assay [13], 1.12 (inactive); in [14], 0.102 (inactive); in assay [16] it was -0.0906 (inactive).
As for `C=CC[C@@]1(C(=O)N(C)C)N=C(c2ccc(OCCCO)cc2)O[C@@H]1c1ccccc1CN=[N+]=[N-]`, the composite z-score in assay [1] is 0.151; in assay [2] it was 0.448; in assay [3], -0.0004; in assay [4], 1.01; in assay [5], 1.61; in assay [6], 1.68. For the same compound, the composite z-score in assay [7] turned out to be 1.17; in [9], 1.18; in [10], 0.0373; in assay [11], 1.55; in [15], 3.33; in assay [17] it was 0.264. In addition, the composite z-score amounted to 1.77 in assay [18], 1.07 in assay [19] and 0.538 in assay [20]. The z-score is -2.64 (inactive) in assay [8]; -0.127 (inactive) in assay [12]; -0.0815 (inactive) in [13]; -0.64 (inactive) in assay [14]; 1.42 (inactive) in [16].
`CC(C)NC(=O)[C@@]1(C)c2ccccc2C(=O)N(Cc2ccccc2)[C@H]1c1ccc(CO)cc1`: the composite z-score in [1] is 0.267; in [2], 0.824; in [3], -0.169; in assay [4], -0.548; in assay [5], -1.12; in assay [6], 1. For the same compound, the composite z-score in assay [7] is 0.814; in [9], -0.875; in assay [10], -0.291; in [11], 1.53; in assay [15], 3.22; in assay [17], -0.13. In addition, the values for the composite z-score in assay [18], in assay [19] and in assay [20] were -0.644, -0.554 and -0.0035, respectively. Further, the z-score is -2.47 (inactive) in assay [8]; -1.46 (inactive) in assay [12]; 0.138 (inactive) in assay [13]; -0.932 (inactive) in assay [14]; 1.11 (inactive) in assay [16].
Take `O=C1C[C@@](C(=O)NC2CC2)(c2ccc([N+](=O)[O-])cc2)[C@@H](c2ccc(CO)cc2)N1C1CCCCC1`: the composite z-score in assay [1] was -0.281; in [2] it was 0.286; in assay [3], 0.0626; in [4], 0.907; in assay [5] it was 0.804; in [6] it was 1.81. The composite z-score was 1.3 in [7]; 0.832 in [9]; 0.164 in assay [10]; 1.52 in [11]; 3.12 in [15]; -0.0139 in assay [17]. For the same compound, the values for the composite z-score in assay [18], in assay [19] and in assay [20] were 1.74, 1.07 and -0.0828, respectively. The z-score is -0.534 (inactive) in assay [8]; -1.19 (inactive) in [12]; -2.19 (inactive) in [13]; -2.54 (inactive) in assay [14]; 0.778 (inactive) in assay [16].
Regarding `CC(C)C[C@@H]1NC(=O)[C@@]23C(=O)N[C@@H](Cc4ccccc4)C2[C@H](C)[C@@]2(C)O[C@H]2C3/C=C/C/C=C\CNC(=O)CNC1=O` (stereo not given in full), the composite z-score in [1] is -0.351; in assay [2] it was 0.0664; in assay [3], -0.13; in assay [4], 0.573; in assay [5], 0.0474; in assay [6] it was 0.458. Besides, the composite z-score is 0.325 in assay [7]; -0.175 in assay [9]; -0.48 in [10]; 0.514 in [11]; 2.23 in [15]; 0.0207 in assay [17]. Further, the composite z-score was 0.609 in [18], 0.53 in assay [19] and -0.0812 in [20]. Moreover, the z-score is -0.866 (inactive) in [8]; -0.135 (inactive) in [12]; -1.1 (inactive) in assay [13]; -0.159 (inactive) in [14]; -0.52 (inactive) in [16].
For the compound `COC(=O)C(CC#Cc1ccc2c(c1)[C@]1(C(=O)N2)[C@H](C(=O)NC[C@H](O)c2ccccc2)[C@H]2C(=O)O[C@H](c3ccccc3)[C@H](c3ccccc3)N2[C@@H]1c1ccccc1OCCO)C(=O)OC`, the composite z-score is -0.266 in [1]; 0.423 in assay [2]; -0.0996 in [3]; 0.558 in assay [4]; 1.08 in assay [5]; 1.27 in assay [6]. The composite z-score was 1.3 in assay [7]; 0.254 in [9]; 0.0749 in assay [10]; 1.54 in assay [11]; 2.89 in assay [15]; -0.0598 in [17]. The composite z-score in assay [18] was 0.8; in [19], 1.12; in [20] it was -0.0332. Further, the z-score in [8] is 0.0111 (inactive); in assay [12] it was 2.15 (inactive); in assay [13], -0.247 (inactive); in assay [14], 2.59 (inactive); in [16], 2.13 (inactive).
